Calls of active or inactive are those of the source. How the source made its calls: active means hit-call score of the fitted dose curve at least 0.9, where 1 is the maximum; inactive means score below 0.9.
Target: Nuclear respiratory factor 1 (Homo sapiens) (UniProt Q16656)
Test: ATG_NRF1_CIS: Attagene CIS-FACTORIAL HepG2 Assay for human Nuclear Respiratory Factor 1 (NRF1) Orphan Gene (AID 2282987)
Conditions: HepG2 NRF1 cis-element reporter, Attagene multiplex; actives raise or lower the signal
Description: ATG_CIS is a cell-based, multiplexed-readout assay that uses HepG2, a human liver cell line, with measurements taken at 24 hours after chemical dosing in a 24-well plate.ATG_NRF1_CIS is one of 52 assay component(s) measured or calculated from the ATG_CIS assay. It is designed to make measurements of mRNA induction, a form of inducible reporter, as detected with fluorescence intensity signals by Reverse transcription polymerase chain reaction (RT-PCR) and Capillary electrophoresis technology.Data from the assay component ATG_NRF1_CIS was analyzed into 1 assay endpoint. This assay endpoint, ATG_NRF1_CIS, was analyzed with bidirectional fitting relative to DMSO as the negative control and baseline of activity. Using a type of inducible reporter, measures of mRNA for gain or loss-of-signal activity can be used to understand the reporter gene at the transcription factor-level as they relate to the gene NRF1. Furthermore, this assay endpoint can be referred to as a primary readout, because this assay has produced multiple assay endpoints where this one serves a reporter gene function. To generalize the intended target to other relatable targets, this assay endpoint is annotated to the dna binding intended target family, where the subfamily is nuclear respiratory factors.
Human liver HepG2 cells are transiently transfected with multiple reporter transcription units (MRTUs) in 6-well plates using FuGene 6 reagent (Roche; 3 ml FuGene/1 mg DNA). The MRTU constructs are regulated by a cis-regulating element (promoter). […] A major difference between the CIS and TRANS system is that in CIS activities of endogenous TFs are measured, whereas the TRANS assay evaluates changes in activities of exogenous, chimeric NR-Gal4 proteins. […] At the end of 24 hour incubation, total RNA was isolated using TriZol reagent (Invitrogen). The isolated RNA is then reverse-transcribed using oligo(dT) primer and Mo-MLV reverse transcriptase (Invitrogen) with DNAse I (Ambion) treatment for 30 min. The one-tenth of the produced cDNA was amplified by PCR using Taq DNA polymerase (Invitrogen) and two reporter sequence-specific primers. The PCR products were fluorescently labeled by primer extension with 6-arboxyfluorescein (6-FAM) 5'-labeled reporter sequence-specific primer (2 min at 95 C, 20 s at 68 C and 10 min at 72 C) and these products were digested with 5U of HpaI (New England Biolabs) for 2h at 37 C. The fragments were purified using Qiaquick PCR columns (Qiagen), analyzed on an ABI 3130xL genetic analyzer (Applied Biosystems) with peak positions identified by using a set of X-rhodamine (ROX)-labeled MapMarker1000 molecular weight standards (BioVentures). The raw capillary electrophoresis data was processed using Attagraph software (Attagene).

Chain of Nuclear respiratory factor 1 (Homo sapiens) (Q16656 whole entry, looked up): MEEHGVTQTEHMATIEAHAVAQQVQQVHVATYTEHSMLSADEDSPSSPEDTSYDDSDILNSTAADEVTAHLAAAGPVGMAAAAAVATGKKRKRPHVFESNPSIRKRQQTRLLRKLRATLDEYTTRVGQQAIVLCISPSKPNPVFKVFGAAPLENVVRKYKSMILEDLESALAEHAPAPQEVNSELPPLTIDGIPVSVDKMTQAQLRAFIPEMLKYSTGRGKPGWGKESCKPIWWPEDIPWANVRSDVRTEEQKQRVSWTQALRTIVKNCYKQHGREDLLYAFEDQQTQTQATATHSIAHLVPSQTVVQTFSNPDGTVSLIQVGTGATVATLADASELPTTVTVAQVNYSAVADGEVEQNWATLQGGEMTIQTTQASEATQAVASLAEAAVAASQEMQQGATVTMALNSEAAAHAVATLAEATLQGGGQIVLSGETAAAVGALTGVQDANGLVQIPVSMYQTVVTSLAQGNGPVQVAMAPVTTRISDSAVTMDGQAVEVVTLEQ

Structure (SMILES)	outcome	AC50
c1ccc2cnccc2c1	inactive	–
CO[Si](CCCS)(OC)OC	inactive	–
C=CCCCCCCCCC=O	inactive	–
CCN(CC)c1cccc(C)c1	inactive	–
CCCC=C(C=O)CC	inactive	–
CC=C(C)C=CC=C(C)C	inactive	–
CCCCCCOc1ccc(N)cc1	–	100 µM (active)
CCCCNC(=S)NCCCC	inactive	–
CC(C)=NNC(N)=S	inactive	–
CO[Si](C)(C)OC	inactive	–
CCCCNS(=O)(=O)c1ccc(C)cc1	inactive	–
C=CC(=O)OCCCCCCCCCC	inactive	–
CCC(=O)C1CC(C(C)C)CC=C1C (stereo not given)	inactive	–
O=C(O[C@@H]1Cc2c(O)cc(O)cc2O[C@@H]1c1cc(O)c(O)c(O)c1)c1cc(O)c(O)c(O)c1	inactive	–
CC(=O)OC/C=C(/C)CCC=C(C)C	inactive	–
CC(C)c1ccc(O)c(C(C)C)c1	inactive	–
CC/C=C\CCOC(=O)c1ccccc1O	inactive	–
O=C(O)C1CCC(C(=O)O)CC1 (stereo not given)	inactive	–
CN1CCN(C)CC1	inactive	–
CC(C)=CCl	inactive	–

Structure (SMILES)	outcome	AC50
CC(C)=CCCC(C)=CC#N	inactive	–
CCOC(=O)c1ccccc1C	inactive	–
COc1ccc(C(=O)c2ccccc2)c(O)c1	inactive	–
CCc1cccc(C)c1N(C(=O)CS(=O)(=O)O)C(C)COC (stereo not given)	inactive	–
CCCCC1C(=O)N(c2ccccc2)N(c2ccccc2)C1=O	inactive	–
Clc1cc(Cl)c(Cl)c(Cl)c1Cl	inactive	–
CCC(C)C(=O)OC (stereo not given)	inactive	–
CCCCNS(=O)(=O)c1ccccc1	inactive	–
CCCc1ccc(O)c(OC)c1	inactive	–
CCCCCCCCCCCC(C)=O	–	158 µM (active)
N#Cc1ccc(C2CCCc3cncn32)cc1 (stereo not given)	inactive	–
CCCC/C=C/C=C\C=O	inactive	–
C=C1C[C@H]2[C@@H]3C=C(C)C4=CC(=O)CC[C@]4(C)[C@H]3CC[C@]2(C)[C@@]1(OC(C)=O)C(C)=O	–	88.1 µM (active)
C=CCNCC=C	inactive	–
Oc1ccc(-c2ccccc2)c(Cl)c1	inactive	–
N=C1C=CC(=C(c2ccc(N)cc2)c2ccc(N)cc2)C=C1	–	100 µM (active)
c1ccc2sc(SSN3CCOCC3)nc2c1	–	100 µM (active)
COc1cc(O)c(C(=O)c2ccccc2)cc1S(=O)(=O)O	inactive	–
CC(=O)OC1CCCCC1	inactive	–
CCCSSCCC	inactive	–
